From PubChem BioAssay (Tox21)
Where “and” joins values, the source holds several entries; their conditions need not be identical. Identical values can stand only once. Records with an inconclusive call do not appear. A call without a number means that no potency is given here. Some compounds were tested as several samples or in several runs, with calls that do not always agree. Calls of active or inactive are those of the source. Calls come from the whole dose curve; as a rule, active = well fitted cell-killing curve with a large enough effect in the repeat runs; inconclusive = weak or mixed curves, or effect the other way; inactive = no such curve, though single readings can be large or run the other way.

Assay: qHTS assay to identify small molecule antagonists of the sonic hedgehog signaling (Shh) pathway - cell viability counter screen (AID 1259367); note: nearly all actives have a fitted effect of over 55% in size
Settings: NIH/3T3 Gli1-Luc viability, CellTiter-Fluor, 24 h; series mostly up to 92.4 µM
Excerpt: National Center for Advancing Translational Sciences [NCATS]
NIH Chemical Genomics Center [NCGC]
U.S. Environmental Protection Agency [EPA]
National Institutes of Environmental Health Sciences [NIEHS]
National Toxicology Program [NTP]
U.S. Food and Drug Administration [FDA]
The sonic hedgehog (Shh) pathway is essential for normal embryonic development. Dysregulation of the Shh pathway can cause severe developmental defects in organs. Therefore chemicals that interfere with the pathway are potential developmental toxicants. A cell line designated 3T3Gli1-Luc (DMB/OARSA/CFSAN/FDA, Laurel, MD), a NIH/3T3 derived clone containing stably integrated Gli1-Luc reporter is used to detect chemical interference of the Shh pathway, by changes in the expression of the firefly Luc gene under the control of the Gli1 transcriptional response element. This cell line was used to screen Tox21 libraries for identifying and prioritizing the potential developmental toxicants that interfere Shh pathway. Conditioned medium-stimulated mode was used to screen for chemicals inhibiting Shh signaling. The cytotoxicity of the compounds was tested in parallel by measuring the cell viability using CellTiter-Fluor assay system (Promega, Madison, WI) in the same wells.
Tox21 Assay Protocol Summary:
3T3 Gli1-Luc cells were dispensed at 2,000 per well in 5uL of culture medium into white solid bottom 1536-well plates (Greiner Bio-One, Monroe, NC) using a Multidrop Combi (Thermo Scientific, Waltham, MA) dispenser. The assay plates were incubated at 37 C and 5% CO2 for 4hr, and then 23nL of compounds dissolved in DMSO and positive control were transferred using a Pintool station (Wako, San Diego, CA). The compound transfer was followed by the addition of 1ul conditioned medium or assay buffer using two separate tips of Flying Reagent Dispenser (FRD, Aurora Discovery, San Diego, CA). The assay plates were incubated at 37C and 5% CO2 for 24hr. For viability read, after 23hr of compound treatment, 1uL of CellTiter-Fluor reagent (Promega Corporation, Madison, WI) was added to each well of the assay plates using Flying Reagent Dispenser (FRD, Aurora Discovery, San Diego, CA) and incubated the assay plates at 37C for 1hr. The fluorescence signal was quantified using a ViewLux plate reader (Perkin Elmer, Shelton, CT).
Potency is the fitted concentration of half-maximal effect.

Row | SMILES | Potency
1 | Nc1ccc2c(c1)C(=O)c1ccccc1C2=O | inactive
2 | c1ccc2ncccc2c1 | inactive
3 | COCCOCCOCCO | inactive
4 | NCCS(=O)(=O)O | 22.5 µM (active) and inactive
5 | CC(=O)[C@H]1CC[C@H]2[C@@H]3CC=C4C[C@@H](O)CC[C@]4(C)[C@H]3CC[C@]12C | inactive
6 | CC/C(=C(/CC)c1ccc(O)cc1)c1ccc(O)cc1 | inactive
7 | C[C@]12C=CC(=O)C=C1CC[C@H]1[C@@H]3C[C@@H](O)[C@](O)(C(=O)CO)[C@@]3(C)C[C@H](O)[C@@]12F | inactive
8 | CCCCCCOCCOCCO | inactive
9 | CCC/C=C/C=O | inactive
10 | CCCCCCCC/C=C\CCCCCCCC(=O)O | inactive
11 | C1COCCN1 | inactive
12 | CN(C)CCCN1c2ccccc2Sc2ccc(Cl)cc21 | 61.1 µM (active)
13 | CC1(C)C(C=C(Cl)Cl)C1C(=O)OCc1cccc(Oc2ccccc2)c1 (stereo not given) | inactive
14 | Cc1ccc(S(=O)(=O)NCl)cc1 | inactive
15 | O=C1OC2(c3ccccc31)c1cc(I)c(O)c(I)c1Oc1c2cc(I)c(O)c1I | 15.5 µM (active) [middle of 4 runs]
16 | Cc1ccc(S(=O)(=O)O)cc1C | inactive
17 | Cc1ccc(C)c(O)c1 | inactive
18 | OC[C@H]1O[C@@H]2O[C@H]3[C@H](O)[C@@H](O)[C@@H](O[C@H]4[C@H](O)[C@@H](O)[C@@H](O[C@H]5[C@H](O)[C@@H](O)[C@@H](O[C@H]6[C@H](O)[C@@H](O)[C@@H](O[C@H]7[C@H](O)[C@@H](O)[C@@H](O[C@H]1[C@H](O)[C@H]2O)O[C@@H]7CO)O[C@@H]6CO)O[C@@H]5CO)O[C@@H]4CO)O[C@@H]3CO | inactive and 25.7 µM (active)
19 | CC(C)[N+](C)(CCOC(=O)C1c2ccccc2Oc2ccccc21)C(C)C | inactive
20 | C=CCOC(=O)C(=C)C | inactive

Row | SMILES | Potency
21 | CC(=O)[C@@]1(O)CC[C@H]2[C@@H]3C[C@H](C)C4=CC(=O)C=C[C@]4(C)[C@@]3(F)[C@@H](O)C[C@@]21C | inactive
22 | c1ccc2c(c1)ccc1ncccc12 | inactive
23 | COc1ccc2nc(N)sc2c1 | inactive
24 | CC(=O)Nc1ccc2c(c1)Cc1cc(NC(C)=O)ccc1-2 | inactive
25 | C=CC(C)(O)CCC=C(C)C (stereo not given) | inactive
26 | Cc1ccc(N)c([N+](=O)[O-])c1 | inactive
27 | C=C[C@@]1(C)CC(=O)[C@]2(O)[C@@]3(C)[C@@H](O)CCC(C)(C)[C@@H]3[C@H](O)[C@H](OC(C)=O)[C@@]2(C)O1 | inactive
28 | C[C@]12CC[C@@H]3c4ccc(O)cc4CC[C@H]3[C@@H]1CC[C@H]2O | inactive
29 | CC1(C)NC(=O)N(c2ccc([N+](=O)[O-])c(C(F)(F)F)c2)C1=O | inactive
30 | CCCOCCO | inactive
31 | CCCCCCCCCCCCCO | inactive
32 | C=C[Si](OCCOC)(OCCOC)OCCOC | inactive
33 | c1ccc2c(c1)[nH]c1ccccc12 | inactive
34 | COC(=O)CC(=O)OC | inactive
35 | O=Cc1ccccc1C=O | 54.5 µM (active) and inactive
36 | C1CN(SSN2CCOCC2)CCO1 | 48.1 µM (active) and 61.1 µM (active)
37 | Nc1cc(Cl)c(N)c(Cl)c1 | inactive
38 | Cc1ccc(/C(=C\CN2CCCC2)c2ccccn2)cc1 | 36.2 µM (active) and inactive
39 | O=C(O)c1cc(=O)[nH]c(=O)[nH]1 | inactive and 16.8 µM (active)
40 | C=CN1CCCC1=O | inactive
